Results reported in the OligoGym collection.

biological target: STX17; assay: pooled miR-30 sensor sort-seq; sequence = guide strand; details: shRNA
Note: reference of the scale not given here.

| Sequence | sensor-assay potency score (higher = more potent) |
| --- | --- |
| TTCTTTAACAGGATCTATCATT | -0.828 |
| AATGCTGTCAATCTTCTCCTGC | 0.00387 |
| TTCTACACATCTCAAGTCCTTA | 0.0253 |
| TTGACATGGTCTGCAATGCTGT | -0.961 |
| TACTTCTCAATATTTATCTGGT | 0.329 |
| TTTGTATCAATTTTCCACCTGT | 0.455 |
| TAGTATGAAATGCTCCACCAAC | -1.07 |
| TCAAACTCTGAGAACTAGCTTC | 0.0575 |
| TTCTTCATCATTAAATTGCTTC | 0.0874 |
| TTCTGCAGCATTTTGATCTTGA | 0.632 |
| TATATCTGAGTCAAACTCTGAG | 0.23 |
| TTCATCATTAAATTGCTTCTTA | 0.611 |

biological target: STYK1; assay: as above; details: shRNA

| Sequence | sensor-assay potency score (higher = more potent) |
| --- | --- |
| TTGAGTTCTTTGTTCTCTGATA | -1.2 |
| TTGAGGTCCAGAACGCTGCTGT | 0.125 |
| TAGAAGAGGCTCTCCACTCTGA | 0.202 |
| TTCATGATACTGTACATGGTAT | -0.548 |
| TTTAATGGCAGCTTCTAGGCGC | 0.0946 |
| ATAGTCATCACATCCCGCCGAC | -0.512 |
| TTGAGAATAACACTCTTGGGCT | -0.459 |
| TATGTCTTAGCTCAGGATGTGT | -0.84 |
| ATCCATAGTCATCACATCCCGC | -0.719 |
| ATAGTAACCAACAAAGTTGGGA | 0.0523 |
| TATTCCTTCATTTCATTCCAAA | -1.26 |
| TTGTTCTCTGATAAAAAGCCAC | -1.1 |
